In all, about 290,000 compounds went through this assay and about 160 (0.055%) were called active. This excerpt belongs to a sample that is enriched for actives. A number with no mark means an inactive call. Cut-off read from the data, not from the text of the source: active = inhibition above about 50%; inactive = the rest.
Molecular target: Tyrosine-protein phosphatase non-receptor type 22 (Homo sapiens) (UniProt Q9Y2R2)
Experiment: inhibitors of LYP phosphatase, biochemical, fluorescence intensity, uHTS (AID 1779);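 note: plate controls were vehicle with enzyme for no effect and no enzyme for full effect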
Conditions: recombinant LYP phosphatase, at 11.5 µM, stronger effect = higher value

Tyrosine-protein phosphatase non-receptor type 22 (Homo sapiens), sequence (Q9Y2R2 whole entry, looked up): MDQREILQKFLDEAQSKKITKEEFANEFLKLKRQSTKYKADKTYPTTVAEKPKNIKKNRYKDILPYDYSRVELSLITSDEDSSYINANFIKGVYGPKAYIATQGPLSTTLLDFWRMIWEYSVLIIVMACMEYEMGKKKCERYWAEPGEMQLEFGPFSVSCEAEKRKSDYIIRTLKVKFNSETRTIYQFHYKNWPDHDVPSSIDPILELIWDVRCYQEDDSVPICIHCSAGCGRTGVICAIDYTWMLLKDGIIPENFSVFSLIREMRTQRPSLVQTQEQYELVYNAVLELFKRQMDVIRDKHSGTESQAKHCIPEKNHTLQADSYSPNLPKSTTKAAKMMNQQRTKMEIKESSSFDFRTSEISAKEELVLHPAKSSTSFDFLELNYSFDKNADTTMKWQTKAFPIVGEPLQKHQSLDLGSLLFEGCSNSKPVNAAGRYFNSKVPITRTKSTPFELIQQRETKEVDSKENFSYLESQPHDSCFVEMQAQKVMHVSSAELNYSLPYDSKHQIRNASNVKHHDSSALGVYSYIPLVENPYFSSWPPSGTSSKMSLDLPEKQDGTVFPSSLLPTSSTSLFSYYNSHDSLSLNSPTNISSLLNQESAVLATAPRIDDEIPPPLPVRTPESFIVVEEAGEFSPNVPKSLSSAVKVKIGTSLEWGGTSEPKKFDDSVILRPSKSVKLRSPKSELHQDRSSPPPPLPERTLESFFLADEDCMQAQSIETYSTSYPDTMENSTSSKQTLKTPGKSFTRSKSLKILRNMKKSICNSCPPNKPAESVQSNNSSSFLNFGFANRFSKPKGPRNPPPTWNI

| Compound | inhibition |
| --- | --- |
| CCN(CC)CCCNC(=O)Cn1ncn2cccc2c1=O | -3.9% |
| O=C(O)C1CCC(N2C(=O)c3cccc([N+](=O)[O-])c3C2=O)CC1 (centres undefined) | -7.1% |
| Cc1noc(NS(=O)(=O)c2ccc(NC(=O)c3nn(-c4ccccc4)ccc3=O)cc2)c1C | 53.3% (active) |
| CCCc1nc2c(=O)n(C)c(=O)nc-2n(C)n1 | 79% (active) |
| Fc1ccccc1Cn1nnc2c(NCCc3ccccn3)ncnc21 | -5.2% |
| Cc1cc(C)cc(OCC(=O)N/N=C\c2cn(C)nc2C)c1 | 76.1% (active) |
| CC(C)c1c(O)c2c(n(-c3ccccc3)c1=O)CCCC2 | 1% |
| COc1ccc2c(-c3ccccc3)cc(N3CCOCC3)nc2c1 | 72.7% (active) |
| CCN(CCO)Cc1csc2ccc(Cl)cc12 | -3.3% |
| CCOC(=O)COc1c(/C=N\O)cc(Cl)cc1OC | -4.2% |
| CCCCCOc1ccc(Cl)cc1CN1CCOCC1 | -8.9% |
| Cc1cc([N+](=O)[O-])ccc1NC(=O)CCC(=O)N1CCCCC1 | -5.2% |
| Cc1ccc(C(=O)N/N=C\c2cccs2)cn1 | 1.2% |
| CCOC(=O)N1CCN(C(=O)C(CC)n2nc(C)c3sc4ccccc4c3c2=O)CC1 (centres undefined) | 4.4% |
| N#C/C(=C\c1ccc(OCc2ccccc2)cc1)C(=O)Nc1ccc(C(=O)O)cc1 | 3% |
| c1cc(OCCCN2CCCCC2)ccc1CN1CCCCC1 | -8% |
| Cc1ccc(C(=O)N2CCN(S(=O)(=O)N3CCCCC3)CC2)cc1 | -11.4% |
| CCOc1ccc(Cl)cc1/C=N/NC(=O)c1ccccc1 | -4.5% |
| COc1ccc(NC(=O)CC#N)cc1OC | 0.1% |
| O=C(COc1ccc(/C=N/NC(=O)c2ccc(O)cc2)cc1)Nc1cccc([N+](=O)[O-])c1 | 56.7% (active) |
| Cc1noc(C)c1COC(=O)c1ccc(S(=O)(=O)N2CCCCC2)cc1 | -3.8% |
| CC(C)(C)c1nc(S(=O)(=O)c2ccc(Cl)cc2)c(N2CCOCC2)o1 | -10.6% |
| Cc1ccc(-n2c(=O)c3sccc3n(CC(=O)NCC3CCCO3)c2=O)cc1F (centres undefined) | 68.5% (active) |
| COc1ccc(N2CCN(C(=O)c3ccc(S(=O)(=O)N4CCCC4)cc3)CC2)cc1 | -0.4% |
| COc1cc(C2SCC(=O)N2CCCN(C)C)cc(OC)c1OC (centres undefined) | -6.3% |

| Compound | inhibition |
| --- | --- |
| Cc1cc(=O)oc2cc(OCCSCCN3CCOCC3)ccc12 | -5.9% |
| Cc1cccc(C)c1Nc1nnc(SC/C(O)=C(\C#N)c2nc3ccccc3[nH]2)s1 | 4.2% |
| Cc1ccccc1NC(=S)NC(NC(=O)c1ccccc1C)C(Cl)(Cl)Cl (centres undefined) | -5.7% |
| CCCCC(C(=O)OCC)C(N)Cc1ccc(F)cc1 (centres undefined) | 89.5% (active) |
| CCOC(=O)N1CCN(c2cc(NCCC(=O)O)c3c4c(onc24)-c2ccccc2C3=O)CC1 | 3.3% |
| COc1cc(/C=C(\C#N)C(=O)Nc2cccc(C(=O)O)c2)ccc1OCc1ccc(Cl)cc1 | 15% |
| COc1ccc(NC(=O)CC2C(=O)N(Cc3ccccc3)C(=S)N2CCN2CCOCC2)cc1 (centres undefined) | -3.6% |
| N#C/C(=C(/O)c1ccc(C(=O)c2ccccc2)cc1)c1nc2ccccc2[nH]1 | -4.1% |
| CCC1CCCCN1CCCNC(=O)c1ccc(CS(=O)(=O)Cc2ccccc2F)o1 (centres undefined) | 56.2% (active) |
| CS(=O)(=O)N1CCN(C(=O)c2ccncc2)CC1 | -7.1% |
| O=C(CCN1C(=O)c2ccccc2C1=O)NCc1ccco1 | -4.2% |
| CC(C)CCNC(=O)c1ccc2c(Cl)c3c(nc2c1)CCC3 | 85.9% (active) |
| CC(=O)NS(=O)(=O)c1ccc(NC(=O)C2C3C=CC(C3)C2C(=O)O)cc1 (centres undefined) | 59.6% (active) |
| Cc1cccc(C)c1NC(=O)Cn1c(=O)n(CCCC(=O)NC2CCN(Cc3ccccc3)CC2)c(=O)c2ccccc21 | -5.3% |
| CC1Cc2ccccc2N1CC(=O)Nc1ccc(S(N)(=O)=O)cc1 (centres undefined) | -7.9% |
| CS(=O)(=O)N1CCc2ccc(NC(=O)C3CCCO3)cc2C1 (centres undefined) | 73.9% (active) |
| C#CCOc1ccc(/C=N/NC(=O)c2cccnc2)cc1OCC | 1.2% |
| COc1cc(/C=N/NC(=O)c2ccc(O)cc2)ccc1OCC(=O)Nc1cccc([N+](=O)[O-])c1 | -5.1% |
| O=C(O)C1Nc2c(cccc2C(F)(F)F)C2C=CCC12 (centres undefined) | -2.1% |
| CS(=O)(=O)N1CCc2cc(C(=O)NC3CC3)ccc21 | -10.8% |
| Cc1cc(C)cc(OCC(=O)N/N=C/c2ccncc2)c1 | -10.7% |
| O=C1C2C(C(=O)N1/N=C/c1cccc([N+](=O)[O-])c1)C1C=CC2C12CC2 (centres undefined) | 51.6% (active) |
| Cc1ccc(C)c(CN2C(=O)COc3ccccc32)c1 | -5.6% |
| S=C(NCc1ccc(Cl)cc1Cl)NC1CCCCC1 | 68.1% (active) |
| CCOC(=O)c1sc2nc3c(SCC(=O)O)cc(C(=O)c4cc(F)ccc4O)cn3c(=O)c2c1C | 5.2% |

| Compound | inhibition |
| --- | --- |
| COC(=O)C(C)n1cnc2c(nnn2-c2ccc(C)cc2)c1=O (centres undefined) | -13% |
| COc1cc(=O)n(C)c2ccccc12 | -3.8% |
| Cc1ccc(C(=O)COC(=O)c2cc(=O)[nH]c3ccccc23)cc1 | -5.1% |
| CCOc1c(O)ccc(C2NC(=O)N(C)C(C)=C2C(=O)OC)c1[N+](=O)[O-] (centres undefined) | 4% |
| CCOC(=O)NC(=O)C(=CNc1ccc(C)cc1)C(=O)NC(=O)OCC | 57.4% (active) |
| Cc1c(N=Nc2ccc(O)cc2)c(=O)n(-c2ccccc2)n1C | -2.3% |
| CCOc1ccc(C2C(C#N)=C(N)Oc3cc(C)n(CCN(C)C)c(=O)c32)cc1OCC (centres undefined) | -1.7% |
| COc1ccc(C(=O)n2ncc(C#N)c2N)cc1 | -0.2% |
| CC(C)n1c(C(=O)OCC(=O)NCc2ccc3c(c2)OCO3)cc2sccc21 | -13% |
| O=C(CCCN1C(=O)/C(=C/c2cccs2)SC1=S)Nc1cc([N+](=O)[O-])ccc1O | -12.6% |
| COc1ccc(/C=C2\SC(N)=NC2=O)cc1Br | -4.5% |
| CCc1ccc(NC(=O)CS(=O)CC(=O)NCC2OCCc3ccccc32)cc1 (centres undefined) | -6.3% |
| O=C(c1cc2cc(Cl)ccc2[nH]1)N1CCN(C(=O)c2ccco2)CC1 | -9.3% |
| Cc1ccc(NC(=O)COC(=O)c2cc(-c3cccs3)nn2-c2ccccc2)cc1[N+](=O)[O-] | 74.9% (active) |
| Cc1nn(C(C)C(=O)NCCCN2CCCCCC2)c(=O)c2c1sc1ccccc12 (centres undefined) | -12.7% |
| CCCS(=O)(=O)N1CCc2ccc(NC(=O)C3CCCO3)cc2C1 (centres undefined) | -11.2% |
| CC(C)CC(=O)Nc1ccc(C(=O)CN2CCN(c3ccc(O)cc3)CC2)cc1 | -9.4% |
| CCOc1cc(/C=N\NC(=O)c2ccc(NC(=O)C(C)(C)C)cc2)ccc1OC(=O)c1ccc(C)cc1 | -4% |
| COC(=O)C1=NN(C(=O)c2ccc(Br)cc2)C(O)(C(C)(C)C)C1 (centres undefined) | -3.5% |
| O=c1c(-c2ccccc2)c(O)c2c(n1-c1ccccc1)CCCC2 | 66.2% (active) |
| CC1CCCCN1Cc1ccc(-c2nnn(CC(=O)NC3CCCCC3)n2)cc1 (centres undefined) | -2.1% |
| CC(=O)NNc1ncnc2c1cnn2-c1ccccc1 | 1.3% |
| COC(=O)CCCC1=CC2=C(c3ccccc3)C(=O)C(C)(OC(=O)C3CCCC3)C(=O)C2=CN1CCN1CCOCC1 (centres undefined) | -3.1% |
| CC1(C)c2ccccc2N2CC(=O)N[C@@]21/C=C/C=C/c1ccccc1 | 8.6% |
| COc1ccc(NC(=O)C2CCCN(S(=O)(=O)c3c(C)n[nH]c3C)C2)c(OC)c1 (centres undefined) | -2% |

| Compound | inhibition |
| --- | --- |
| CCOc1cc(N2CCOCC2)c(OCC)cc1NC(=O)c1c(-c2ccccc2Cl)noc1C | 2.6% |
| Cc1ccc(S(=O)(=O)c2nc(-c3ccccc3)oc2NCCCN2CCOCC2)cc1 | 3.6% |
| Cc1cc2c(c(SCC(=O)NCc3ccc(Cl)cc3)n1)C(=O)OC2 | -1.3% |
| NN1C(=O)/C(=C2/Sc3ccccc3N2CCCS(=O)(=O)O)SC1=S | -6.6% |
| COC(=O)c1ccc(CSc2nc(-c3ccccc3)cs2)o1 | -2.6% |
| O=C(Cc1ccc(Cl)cc1Cl)NC1CCCCCC1 | -4.7% |
| O=C1OC(c2ccc(Br)cc2)=N/C1=C\c1ccco1 | 63.7% (active) |
| Cc1cccc(N2CCN(C(=O)c3ccc(Cl)c(NC4=NC5CS(=O)(=O)CC5S4)c3)CC2C)c1 (centres undefined) | -0.7% |
| Cc1ccc(OCC(=O)N/N=C/c2ccco2)cc1 | -5.1% |
| CCN(CC(=O)N1CCOCC1)S(=O)(=O)c1ccc2ccccc2c1 | -8.1% |
| CCOC(=O)C1CCN(C(=O)Nc2ccc3nc(-c4ccco4)c(-c4ccco4)nc3c2)CC1 | 53.4% (active) |
| COc1ccc(Cc2nnc(NC(=O)c3ccccc3Cl)s2)cc1OC | -9.8% |
| CCOC(=O)c1ccc(NC(=S)NC(=O)COc2ccccc2)cc1 | 69.2% (active) |
| CC(=O)CCS(=O)(=O)c1ccc(NC(C)=O)cc1 | -5.5% |
| CCOC(=O)c1sc2nc3c(SCCC#N)cc(C(=O)c4cc(F)ccc4O)cn3c(=O)c2c1C | 1.4% |
| N#Cc1ccc(N/N=C/c2cn(-c3ccccc3)nc2-c2ccccc2)c([N+](=O)[O-])c1 | -1.1% |
| O=C(NC(=S)Nc1ccc(CN2CCOCC2)cc1)c1ccc(-c2ccc(Br)cc2)o1 | -14.4% |
| CCOC(=O)CSc1nc2ccccc2c(=O)n1CC | 1.2% |
| COc1ccc(CNC(=O)c2cc(-c3cc(C)cc(C)c3O)n[nH]2)cc1 | 4% |
| COc1ccc2cc(C(C)c3nc4ccccc4c(=O)n3N)ccc2c1 (centres undefined) | 4.5% |
| O=C1CCC(c2ccccc2)N1C(=O)c1cccnc1 (centres undefined) | 87.4% (active) |
| COc1cc2c(cc1OC)-c1nnc(-c3ccco3)n1C1(CCCC1)C2 | -4.3% |
| CC(C)Cc1nc(S(=O)(=O)c2ccc(Cl)cc2)c(N2CCOCC2)o1 | 81.8% (active) |
| O=C(N=C1SC2CS(=O)(=O)CC2N1Cc1ccccc1Cl)C1CC1 (centres undefined) | -11.3% |
